Measurements: PubChem BioAssay (NCI)
Compounds without any hit were thinned out: in the full panel of roughly 83,000, 20% have a hit.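 The test compound was applied at a single concentration to cells in 96-well plates for 48 hours, and percent growth was recorded.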 Values without a mark were called inactive. Active and inactive are the calls of the source. Rule for the calls: active = growth percent below 10; inactive = the rest.

What was measured:
Assay in all cases: NCI-60 one-dose screen, 48 h (100 = growth as untreated, 0 = no growth, -100 = all killed)
Conditions in all cases: 10 µM unless noted
DU-145 prostate = test system: DU-145 prostate
K-562 leukemia = test system: K-562 leukemia
MALME-3M melanoma = test system: MALME-3M melanoma
MDA-MB-231 breast = test system: MDA-MB-231 breast
RXF 393 renal = test system: RXF 393 renal
SF-268 CNS = test system: SF-268 CNS
SF-295 CNS = test system: SF-295 CNS
SF-539 CNS = test system: SF-539 CNS
UACC-257 melanoma = test system: UACC-257 melanoma
M14 melanoma = test system: M14 melanoma
HCT-15 colon = test system: HCT-15 colon
HT29 colon = test system: HT29 colon
SNB-75 CNS = test system: SNB-75 CNS
SNB-19 CNS = test system: SNB-19 CNS
U251 CNS = test system: U251 CNS
PC-3 prostate = test system: PC-3 prostate
SK-MEL-5 melanoma = test system: SK-MEL-5 melanoma
UACC-62 melanoma = test system: UACC-62 melanoma
LOX IMVI melanoma = test system: LOX IMVI melanoma
SK-MEL-28 melanoma = test system: SK-MEL-28 melanoma

Row | SMILES | growth (DU-145 prostate) | growth (K-562 leukemia) | growth (MALME-3M melanoma) | growth (MDA-MB-231 breast) | growth (RXF 393 renal) | growth (SF-268 CNS) | growth (SF-295 CNS) | growth (SF-539 CNS) | growth (UACC-257 melanoma) | growth (M14 melanoma) | growth (HCT-15 colon) | growth (HT29 colon) | growth (SNB-75 CNS) | growth (SNB-19 CNS) | growth (U251 CNS) | growth (PC-3 prostate) | growth (SK-MEL-5 melanoma) | growth (UACC-62 melanoma) | growth (LOX IMVI melanoma) | growth (SK-MEL-28 melanoma)
1 | C=CC1=C(C)C2=NC1=CC1=NC(=CC3=C(C)C4=C(O)C(C(=O)O)C(=C5NC(=C2)C(C)C5CCC(=O)O)C4=N3)C(CC)=C1C (stereo not given) | 113% | 106% | 125% | 121% | 125% | 107% | 116% | 106% | 115% | 104% | 105% | 105% | 94.5% | 112% | 124% | 89.3% | 102% | 107% | 108% | 104%
2 | CSc1nc2c(c(=O)n1C)C1(C(=O)N(Cc3ccccc3)c3ccccc31)c1c(nc(SC)n(C)c1=O)N2 | 92.7% | 89.8% | 94% | 77.6% | 88.3% | 97.2% | 85.3% | 106% | 75.1% | 99.7% | 84% | 86.2% | 99% | 91.5% | 77.5% | 44.9% | 93% | 93.6% | 101% | 104%
3 | C#CCNC(=O)CC[C@@H](C)[C@H]1CC[C@H]2[C@@H]3CC[C@@H]4CC(=O)CC[C@]4(C)[C@H]3CC[C@]12C | -38.1% [100 µM] (active) | 4.55% [100 µM] (active) | -82.2% [100 µM] (active) | -78% [100 µM] (active) | -76.1% [100 µM] (active) | -20.4% [100 µM] (active) | -51.3% [100 µM] (active) | -82.6% [100 µM] (active) | -0.129% [100 µM] (active) | -22.4% [100 µM] (active) | 1.91% [100 µM] (active) | -25% [100 µM] (active) | -58.3% [100 µM] (active) | 14.8% [100 µM] | -43.4% [100 µM] (active) | -14.6% [100 µM] (active) | -86.5% [100 µM] (active) | -74% [100 µM] (active) | -71.6% [100 µM] (active) | -84.4% [100 µM] (active)
4 | CC/C=C(\C)C(CCC)(CN=O)C(=O)OCC (stereo not given) | 111% | 114% | 105% | 94.8% | 123% | 105% | 112% | 98.9% | 85.8% | 99.3% | 99.6% | 106% | 81.9% | 105% | 99.3% | 98.3% | 111% | 110% | 99.7% | 116%
5 | O=C(N=c1n(-c2ccccc2)nc2n1CCN2C1=NCCN1)c1ccc(Cl)cc1 | 95.7% | 71.9% | 91.3% | 69.5% | 61.9% | 83.8% | 97.1% | 77.8% | 102% | 107% | 82.5% | 67.5% | 66.3% | 91.9% | 80.8% | 72.7% | 65.6% | 64.1% | 61.2% | 81.3%
6 | O=[N+]([O-])c1cccc(N=NNc2cccc([N+](=O)[O-])c2)c1 | 86.2% | 103% | 102% | 78.8% | 90.2% | 93.5% | 95.6% | 97.6% | 103% | 102% | 85.8% | 92.6% | 94.4% | 92% | 82.8% | 86.4% | 87.3% | 76.5% | 89.1% | 99.5%
7 | Cn1cc(-c2nnc(-c3cn(C)c4ncccc34)s2)c2ccccc21 | 73.6% | 27.8% | 29.1% | 40.2% | 78.4% | 72.1% | 47.7% | 45.8% | 96.1% | 92.8% | 45.1% | 54.3% | 49.4% | 76.6% | 74.8% | 53.8% | 63.7% | 69.2% | 86% | 77.4%
8 | Cc1nc(Cl)cc(N(c2cc(Cl)nc(C)n2)c2ncc(C(=O)Nc3c(C)cccc3Cl)s2)n1 | 76.5% | 6.72% (active) | 62.5% | 24% | 3.03% (active) | 47% | 50.4% | 38.9% | 79.6% | 79.6% | 59.4% | 20.4% | -30.3% (active) | 72.9% | 54.6% | 32.4% | 46.2% | 53.3% | 14.2% | 78%
9 | CC1(C)CC[C@]23CC[C@]4(C)[C@H](CC[C@@H]5[C@@]6(C)C/C(=C/c7ccncc7)C(=O)C(C)(C)[C@@H]6CC[C@]54C)[C@H]2[C@H]1OC3=O | 80.5% [100 µM] | 50.7% [100 µM] | 67.6% [100 µM] | 37.5% [100 µM] | 43.6% [100 µM] | 42.7% [100 µM] | 25.1% [100 µM] | 6.84% [100 µM] (active) | 84.5% [100 µM] | 79.3% [100 µM] | 76.5% [100 µM] | 71.5% [100 µM] | -49.9% [100 µM] (active) | 17.3% [100 µM] | 39.2% [100 µM] | 50.5% [100 µM] | 36.3% [100 µM] | 56.4% [100 µM] | 76.7% [100 µM] | 87.7% [100 µM]
